Structures can show the parent of a compound that is named as a salt. ± gives the standard deviation of the averaged measurements.
Key:
Test in all cases: cell viability (% of vehicle); higher = less cytotoxic
Conditions in all cases: 10 µM; 72 h
[1] = tested on: HCI01 (cells of a triple-negative basal-like breast cancer xenograft)
[2] = tested on: HCI03 (cells of an ER-positive luminal breast cancer xenograft)
[3] = tested on: HCI09 (cells of a triple-negative luminal androgen receptor type breast cancer xenograft)
[4] = tested on: HCI11 (cells of an ER-positive luminal breast cancer xenograft)
[5] = tested on: HCI13 (cells of an ER-positive luminal breast cancer xenograft)
[6] = tested on: HCI16 (cells of a triple-negative basal-like breast cancer xenograft)
[7] = tested on: UCD52 (cells of a triple-negative basal-like breast cancer xenograft)
[8] = tested on: WHIM2 (cells of a triple-negative basal-like breast cancer xenograft)
[9] = tested on: WHIM30 (cells of a triple-negative basal-like breast cancer xenograft)
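Note: PDX cells carrying CMV promoter-driven luciferase, viability read as total photon flux per second by IVIS imaging following D-luciferin, vehicle control 0.1% DMSO.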

SMILES | cell viability [1] | cell viability [2] | cell viability [3] | cell viability [4] | cell viability [5] | cell viability [6] | cell viability [7] | cell viability [8] | cell viability [9]
CC#CC1(O)CCC2C3CCC4=CC(=O)CCC4=C3C(c3ccc(N(C)C)cc3)CC21C (stereo unspecified) [Mifepristone] | 113 ± 13 | 99.2 | 72.6 ± 18 | 73.5 | 47.5 ± 0.63 | 89.3 | 73.3 ± 6.9 | 89.7 ± 2.1 | 93.3 ± 3
CC(=O)Oc1cc2c(s1)CCN(C(C(=O)C1CC1)c1ccccc1F)C2.Cl (stereo unspecified) [Prasugrel hydrochloride] | 140 ± 12 | 137 | 109 ± 14 | 120 | 74.2 ± 5.5 | 149 | 110 ± 20 | 110.1 ± 0.98 | 133 ± 10
Cl.N=C(N)N [Guanidine HCl] | 77.2 ± 10 | 96.3 | 96.5 ± 9.5 | 85.6 | 125 ± 4.1 | 126 | 79.1 ± 8.1 | 97.7 ± 5.6 | 135 ± 2.3
O=C(NC(Cc1cc(=O)[nH]c2ccccc12)C(=O)O)c1ccc(Cl)cc1 (stereo unspecified) [Rebamipide] | 92.4 ± 31 | 129 | 88.63 ± 0.71 | 97 | 117 ± 5.6 | 102 | 100 ± 6.4 | 86.2 ± 10 | 115 ± 8.9
CN1CCCN=C1C=Cc1cccs1.O=C(O)c1cc2ccccc2c(Cc2c(O)c(C(=O)O)cc3ccccc23)c1O [Pyrantel Pamoate] | 82.3 ± 44 | 117 | 114 ± 12 | 101 | 146 ± 13 | 109 | 99.5 ± 12 | 95.8 ± 17 | 130 ± 3
Nc1nc(=O)c2ncn(CCC(CO)CO)c2[nH]1 [Penciclovir] | 115 ± 28 | 140 | 92.4 ± 6.6 | 95.3 | 84.4 ± 9.1 | 130 | 110 ± 5.5 | 123 ± 34 | 99.7 ± 8.5
CC(CN(C)C)CN1c2ccccc2CCc2ccccc21.O=C(O)/C=C\C(=O)O (stereo unspecified) [Trimipramine (maleate)] | 99.2 ± 13 | 101 | 91.6 ± 9.4 | 69 | 92.2 ± 2.7 | 105 | 86.9 ± 1.5 | 77.6 ± 15 | 93.3 ± 1.9
CC(C=CC1=C(C)CCCC1(C)C)=CC=CC(C)=CC(=O)O [Isotretinoin] | 139 ± 2 | 109 | 91.69 ± 0.3 | 122 | 119 ± 3.2 | 105 | 190 ± 2.4 | 91.5 ± 10 | 142.94 ± 0.0078
CS(=O)(=O)O.Cc1ccc(N(CC2=NCCN2)c2cccc(O)c2)cc1 [Phentolamine Mesylate] | 112 ± 14 | 116 | 118 ± 7.2 | 112 | 124 ± 11 | 101 | 99.5 ± 6.4 | 93.5 ± 12 | 137 ± 12
C#C[C@]1(O)CC[C@H]2[C@@H]3CCC4=CCCC[C@@H]4[C@H]3C(=C)C[C@@]21CC [Desogestrel] | 94.9 ± 2.5 | 146 | 81 ± 11 | 87.2 | 41.5 ± 5.2 | 97.5 | 74.4 ± 2 | 64.2 ± 39 | 71.8 ± 53
COc1ccc(-c2nc3ccc(C4=NNC(=O)CC4C)cc3[nH]2)cc1 (stereo unspecified) [Pimobendan] | 134 ± 7.2 | 132 | 129 ± 48 | 132 | 146 ± 11 | 121 | 119 ± 5.9 | 168.4 ± 1.3 | 119 ± 7
CC(C)(Oc1ccc(Cl)cc1)C(=O)O [Clofibric Acid] | 109 ± 22 | 119 | 79.6 ± 22 | 99.3 | 94.8 ± 9.6 | 97.8 | 81.1 ± 14 | 93.3 ± 20 | 109.5 ± 0.67
CC1(C)CCC(C)(C)c2cc(NC(=O)c3ccc(C(=O)O)cc3)ccc21 [Tamibarotene] | 108 ± 22 | 63.1 | 65.6 ± 45 | 95.9 | 73.8 ± 30 | 77.1 | 124 ± 10 | 98.1 ± 28 | 121 ± 9.1
CC1=C2N=C(C=C3N=C(C(C)=C4[N-]C(C)(C5N=C1C(C)(CCC(=O)NCC(C)OP(=O)([O-])OC1C(CO)OC(n6cnc7cc(C)c(C)cc76)C1O)C5CC(N)=O)C(C)(CC(N)=O)C4CCC(N)=O)C(C)(CC(N)=O)C3CCC(N)=O)C(C)(C)C2CCC(N)=O.[CH3-].[Co+3] (stereo unspecified) [Methylcobalamin] | 81.6 ± 13 | 132 | 112 ± 14 | 91.1 | 112 ± 2.5 | 106 | 112 ± 9.1 | 91.3 ± 23 | 106.57 ± 0.028
CO[C@H]1/C=C/O[C@@]2(C)Oc3c(C)c(O)c4c(c3C2=O)C2=NC3(CCN(CC(C)C)CC3)NC2=C(NC(=O)/C(C)=C\C=C\[C@H](C)[C@H](O)[C@@H](C)[C@@H](O)[C@@H](C)[C@H](OC(C)=O)[C@@H]1C)C4=O [Rifabutin] | 56.1 ± 34 | 116 | 57.3 ± 27 | 83.2 | 113 ± 16 | 121 | 81.2 ± 1.8 | 79.1 ± 27 | 143 ± 7.7
COC(=O)N(C)c1c(N)nc(-c2nn(Cc3ccccc3F)c3ncccc23)nc1N [Riociguat] | 122 ± 4.3 | 106 | 104 ± 5.6 | 114 | 94.87 ± 0.45 | 91.6 | 104 ± 2.9 | 97.2 ± 1.1 | 124 ± 14
CCNC1CC(C)S(=O)(=O)c2sc(S(N)(=O)=O)cc21.Cl (stereo unspecified) [Dorzolamide HCl] | 100 ± 4.5 | 111 | 96.8 ± 21 | 130 | 121 ± 5.2 | 98.2 | 71.8 ± 5.1 | 105 ± 8.4 | 89.3 ± 6.7
CCN(CC)CCOCCOC(=O)C(CC)(CC)c1ccccc1.O=C(O)CC(O)(CC(=O)O)C(=O)O [Oxeladin Citrate] | 111.1 ± 1.1 | 92.7 | 143 ± 73 | 99.4 | 98.7 ± 22 | 122 | 84.9 ± 4.5 | 82.4 ± 24 | 119 ± 21
O=C(O)CCCN1CCC(OC(c2ccc(Cl)cc2)c2ccccn2)CC1.O=S(=O)(O)c1ccccc1 (stereo unspecified) [Bepotastine Besilate] | 155 ± 45 | 131 | 112 ± 1.6 | 96.6 | 121 ± 6.6 | 128 | 87.6 ± 21 | 87.7 ± 5.1 | 138 ± 10
CC1CCOC2Cn3cc(C(=O)NCc4ccc(F)cc4F)c(=O)c(O)c3C(=O)N12 (stereo unspecified) | 133 ± 25 | 110 | 139 ± 35 | 137 | 74.39 ± 0.7 | 124 | 139 ± 20 | 120 ± 15 | 176 ± 20

SMILES | cell viability [1] | cell viability [2] | cell viability [3] | cell viability [4] | cell viability [5] | cell viability [6] | cell viability [7] | cell viability [8] | cell viability [9]
COCCCCC(=NOCCN)c1ccc(C(F)(F)F)cc1.O=C(O)C=CC(=O)O [Fluvoxamine maleate] | 120 ± 4.3 | 111 | 90.71 ± 0.25 | 93 | 94.6 ± 7.2 | 67.7 | 84.9 ± 8.5 | 69.3 ± 19 | 107 ± 4.1
CCN1CCN(C(=O)NC(C(=O)NC2C(=O)N3C2SC(C)(C)C3C(=O)[O-])c2ccccc2)C(=O)C1=O.[Na+] (stereo unspecified) [Piperacillin Sodium] | 109 ± 7.5 | 91.8 | 76.1 ± 26 | 92.6 | 88.4 ± 1.3 | 111 | 108 ± 17 | 105 ± 18 | 152 ± 15
CCCC1CC(C(=O)NC(C(C)Cl)C2OC(SC)C(O)C(O)C2O)N(C)C1.Cl (stereo unspecified) [Clindamycin HCl] | 101 ± 7.5 | 122 | 99.45 ± 0.17 | 104 | 88.2 ± 19 | 142 | 117 ± 2.3 | 106 ± 33 | 122 ± 2.6
COC(=O)N=NC=C1C=[N+]([O-])c2ccccc2N1O [Carbadox] | 106 ± 3.1 | 116 | 97.8 ± 8.7 | 107 | 106 ± 28 | 98.8 | 72.3 ± 12 | 96.8 ± 9.7 | 114 ± 9.4
Cc1[nH]c(C=C2C(=O)Nc3ccccc32)c(C)c1CCC(=O)O [TSU-68 (SU6668,Orantinib)] | 79.2 ± 19 | 116 | 90.8 ± 25 | 106 | 60.8 ± 6.6 | 111 | 123 ± 18 | 60.9 ± 4.7 | 112 ± 13
CC1OC(OC2C(CO)OC(OC3C(CO)OC(O)C(O)C3O)C(O)C2O)C(O)C(O)C1NC1C=C(CO)C(O)C(O)C1O (stereo unspecified) [Acarbose] | 112 ± 9.7 | 109 | 99 ± 8.6 | 88.2 | 117 ± 12 | 78.5 | 93.3 ± 9.7 | 86 ± 17 | 104 ± 29
CC(C)(C)C(=O)C(Oc1ccc(Cl)cc1)n1ccnc1 (stereo unspecified) [Climbazole] | 152 ± 37 | 115 | 89.7 ± 16 | 98.8 | 86.4 ± 8.3 | 131 | 96 ± 10 | 121 ± 6.3 | 120 ± 8.6
CCCN1CCCCC1C(=O)Nc1c(C)cccc1C.Cl (stereo unspecified) [Ropivacaine HCl] | 98.4 ± 14 | 128 | 96 ± 5.6 | 86 | 96.2 ± 3.2 | 121 | 90.97 ± 0.57 | 92.8 ± 8.5 | 97.5 ± 4.7
O=C(C1CCCCC1)N1CC(=O)N2CCc3ccccc3C2C1 (stereo unspecified) [Praziquantel] | 99.2 ± 15 | 132 | 94.6 ± 5.6 | 93.1 | 134 ± 17 | 112 | 96.7 ± 4.2 | 94 ± 20 | 114 ± 7.9
CCOC(=O)C(CCc1ccccc1)NC(C)C(=O)N1C(C(=O)O)CC2CCCC21 (stereo unspecified) [Ramipril] | 77.7 ± 49 | 129 | 86.7 ± 4.7 | 91.6 | 115 ± 14 | 106 | 87.6 ± 5.9 | 90.8 ± 9.4 | 99.772 ± 0.035
CCCNCC(O)COc1ccccc1C(=O)CCc1ccccc1.Cl (stereo unspecified) [Propafenone HCl] | 90.3 ± 6.7 | 119 | 96 ± 14 | 87.2 | 95.3 ± 7 | 101 | 76.9 ± 7.8 | 86.9 ± 20 | 115 ± 6.6
NC(=O)c1ccc(I)c([N+](=O)[O-])c1 [Iniparib (BSI-201)] | 121 ± 21 | 198 | 123 ± 20 | 82.6 | 124 ± 31 | 106 | 114 ± 5.4 | 181 ± 22 | 129 ± 22
Nc1ccn([C@@H]2O[C@H](CO)[C@@H](O)C2(F)F)c(=O)n1 [Gemcitabine HCl] | 96.1 ± 22 | 109 | 93 ± 23 | 103 | 89.6 ± 16 | 107 | 133 ± 24 | 75.7 ± 7.1 | 105 ± 14
C=C[C@@H]1C[N@@]2CC[C@H]1C[C@@H]2[C@H](O)c1ccnc2ccc(OC)cc12 [Quinidine] | 89 ± 10 | 135 | 102 ± 20 | 102 | 122 ± 8.8 | 123 | 97.9 ± 2.7 | 101 ± 11 | 101 ± 6.2
COc1cc2c(cc1O)CCC1C2CCC2(C)C(O)CCC12 (stereo unspecified) [2-Methoxyestradiol (2-MeOE2)] | 141 ± 8 | 110 | 94.8 ± 12 | 117 | 181 ± 10 | 121 | 95.1 ± 7.2 | 114 ± 7 | 150 ± 22
Cc1nnc(NS(=O)(=O)c2ccc(N)cc2)s1 [Sulfamethizole] | 102 ± 17 | 119 | 91.2 ± 4.5 | 87 | 89.2 ± 14 | 114 | 81.2 ± 3.9 | 91.3 ± 4.2 | 88.3 ± 5
CCCCC(=O)OC1CCC2C3CCc4cc(O)ccc4C3CCC12C (stereo unspecified) [Estradiol valerate] | 157 ± 47 | 122 | 98.1 ± 4.8 | 91.3 | 182 ± 36 | 137 | 90.6 ± 7.6 | 88.9 ± 8.9 | 134 ± 9.2
Cc1ccccc1C(=O)Nc1ccc(C(=O)N2CCCC(O)c3cc(Cl)ccc32)c(C)c1 (stereo unspecified) [Tolvaptan] | 97.7 ± 38 | 138 | 80.4 ± 7.1 | 85.9 | 101 ± 5 | 159 | 89 ± 4.9 | 92.5 ± 19 | 157 ± 8.1
O=C(Oc1ccccc1C(=O)O)c1ccccc1O [Sasapyrine] | 113 ± 14 | 109 | 108 ± 17 | 104 | 74.4 ± 6.4 | 122 | 90.2 ± 1.2 | 123 ± 24 | 142 ± 7.2
